# Assay results: PubChem BioAssay (Tox21)
# Results filed as inconclusive are left out. Unmarked numbers belong to inactive results. Active and inactive are the calls of the source. The call rests on the fitted dose curve; in most records, active means well fitted cell-killing curve with a large enough effect in the repeat runs; inconclusive means weak or mixed curves, or effect the other way; inactive means flat fitted curve, though single readings scatter.
# Assay: cAMP Responsive Elements (CRE) small molecule agonists, cell-based qHTS assay: qHTS cell viability counter screen (AID 2060914); further: nearly all actives have a fitted effect of over 50% in size
# Details: CRE-bla HEK293T viability, CellTiter-Glo luminescence, 5 h; series mostly up to 92.4 µM; activity change, negative = cytotoxicity: at the top concentration
# Summary of the method: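 HEK 293T CRE-bla; DMEM + 10% dialyzed FBS, 25 mM HEPES; 18 h pre-incubation; compound 3 h, 37 °C/5% CO2; CellTiter-Glo added after reporter read; luminescence after 30 min RT.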
# On the % scale 0 is the no-effect control and ±100 the full control effect; potency means the concentration at half of the fitted maximal effect.
SMILES,"activity change, negative = cytotoxicity",Potency
CC(C)OC(=O)Cc1ccccc1,-3.23%,–
ClC1=C(Cl)[C@]2(Cl)[C@H]3[C@H]([C@@H]4C=C[C@H]3C4)[C@@]1(Cl)C2(Cl)Cl,–,inactive
C[N+](C)(C)Cc1ccccc1,–,inactive
C[C@@H]1CC[C@H]2[C@@H](C)C(=O)O[C@@H]3O[C@@]4(C)CC[C@@H]1[C@]32OO4,0.797% [at 42.5 µM],–
CC(=O)[O-].[Tl+],4.17%,–
ClCCCCl,0.469%,–
CC1(C)CCC(Cc2ccc(Cl)cc2)C1(O)Cn1cncn1 (configuration not stated),-16.4%,–
Nc1ccccc1C(=O)OC/C=C/c1ccccc1,-8.28%,–
CO/C=C(/C(=O)OC)c1ccccc1COc1cccc(C(F)(F)F)n1,-18.3%,–
C[C@]12Cc3nonc3C[C@@H]1CC[C@@H]1[C@@H]2CC[C@@]2(C)[C@H]1CC[C@]2(C)O,–,29.8 µM (active)
CCCCCCCCCCCC[N+](C)(C)CCOc1ccccc1,–,61.1 µM (active)
CC(C)OC(=O)Nc1ccccc1,–,inactive
CCCC(Cn1cncn1)c1ccc(Cl)cc1Cl (configuration not stated),-3.94%,–
CC(c1ccccc1)(c1ccc(O)cc1)c1ccc(O)cc1,-5.77%,–
ClCCCCBr,-14.8%,–
CCCCn1cc[n+](C)c1 (tested in a mixture with another compound),0.539%,–
C=C(C)[C@H]1CN[C@H](C(=O)O)[C@H]1CC(=O)O,-0.614% [at 42.5 µM],–
OC(c1ccccc1)(c1ccccc1)C1CCNCC1,-8.43% [at 42.5 µM],–
COP(=O)(OC)O/C(=C/Cl)c1cc(Cl)c(Cl)cc1Cl,-3.67%,–
CCOC(=O)CC(=O)CCl,-11.5%,–
OCC(Br)CBr (configuration not stated),2.12%,–
CO/N=C(\C(=O)OC)c1ccccc1CO/N=C(\C)c1cccc(C(F)(F)F)c1,-20.1%,–
